Compound activity from PubChem BioAssay.
Most compounds without a hit are left out; they make up all but 3.3% or so of the library.
AmpC inh detg – qHTS Inhibitors of AmpC Beta-Lactamase (assay with detergent). Potency, µM (doses to about 114 µM), usual class: inhibitors. AmpC hydrolysis of nitrocefin, absorbance 480 nm, 0.01% Triton. P00811. 370,000 tested, 0.041% active; note: nearly all actives have a fitted effect of over 25% in size
Target sequence (P00811 whole entry, looked up): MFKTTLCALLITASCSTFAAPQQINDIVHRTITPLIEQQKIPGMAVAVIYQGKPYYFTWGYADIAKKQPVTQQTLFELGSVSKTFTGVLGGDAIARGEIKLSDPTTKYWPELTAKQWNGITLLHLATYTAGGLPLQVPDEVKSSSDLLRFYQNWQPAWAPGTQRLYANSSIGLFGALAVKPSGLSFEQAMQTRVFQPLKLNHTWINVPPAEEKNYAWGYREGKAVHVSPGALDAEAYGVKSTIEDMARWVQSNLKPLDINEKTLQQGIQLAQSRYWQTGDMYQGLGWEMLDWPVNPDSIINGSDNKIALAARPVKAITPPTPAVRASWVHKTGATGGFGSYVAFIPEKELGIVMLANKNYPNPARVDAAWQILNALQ
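20 mM phosphate pH 7.0 + 0.01% (detergent screen) or 0.0001% Triton X-100; 5.3 nM AmpC reagent; cpd preinc 15 min RT; nitrocefin (800 uM stock) to start; A480 q20 s × 4 min; Activity was normalised to no-enzyme and no-compound control wells.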
AmpC inh no detg – qHTS Inhibitors of AmpC Beta-Lactamase (assay without detergent). AmpC nitrocefin hydrolysis, absorbance 480 nm, 0.0001% Triton. Potency, µM (highest dose often 57.1 µM), most hits filed as inhibitors. 330,000 tested, 0.52% active. P00811. AID 485341, 2010; note: nearly all actives have a fitted effect of over 20% in size
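AmpC (5.3 nM in the dispensed reagent) in 20 mM phosphate pH 7.0 with 0.01% (detergent screen) or 0.0001% Triton X-100 was preincubated with compounds for 15 min at room temperature. Nitrocefin was then added from an 800 uM solution, and hydrolysis was followed at 480 nm.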
Sm TGR block – qHTS Assay for the Inhibitors of Schistosoma Mansoni Peroxiredoxins. AID 485364, 2010. Schistosoma mansoni thioredoxin glutathione reductase (TGR), Q962Y6. 360,000 tested, 3% active. Potency, µM (doses to about 114 µM), most hits filed as inhibitors. purified TGR, DTNB reduction, TNB absorbance 405 nm; note: nearly all actives have a fitted effect of over 60% in size
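TGR 20 nM + NADPH 100 uM (dispensed conc.), cpd preinc 15 min RT; start with NADPH (500 uM addition) then DTNB (15 mM addition). Kinetic TNB absorbance, 405 nm filter. Four-parameter Hill fit across titration.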
Of the large screens only hits and unclear results are named; the others gave an inactive call. Calls come from the whole dose curve; as a rule, active = well fitted curve in the direction sought with a large enough effect; inconclusive = small, poorly fitted or top-dose-only effect, or another doubt; inactive = no such curve, though single readings can be large; an effect the other way counts as inactive or inconclusive.

CC(C)(C)CC(C)(C)N1CNC(=S)NC1	none
Cc1ccc(S(=O)(=O)N(C)c2ccc(OCC(=O)Nc3nnc(C4CC4)s3)cc2)cc1	AmpC inh no detg 14µM
COc1cc(C2C3=C(CCCC3=O)Nc3[nH]n(-c4ccccc4)c(=O)c32)ccc1O (stereo not given)	AmpC inh detg inconclusive, Sm TGR block inconclusive
CCn1ncc(Br)c1C(=O)Nc1ncc(C)s1	none
N#CC1=C(N)Nc2nc3ccccc3n2C1c1ccc(Cl)cc1 (stereo not given)	AmpC inh detg inconclusive, AmpC inh no detg 13µM
O=C(Nc1cccc(C(=O)OCc2cc(=O)n3c4c(sc3n2)CCCC4)c1)c1cccc(F)c1	none (no result: AmpC inh no detg)
Cc1ccc(CNC(=O)C2CCN(S(=O)(=O)c3c(C)noc3/C=C/c3ccco3)CC2)cc1	Sm TGR block 39.8µM
Fc1ccc2c(c1)/C(=N/Nc1ccccn1)CCS2	none
CCOC(=O)c1ccc(N2C(=O)CC(N3CCN(Cc4ccccc4)CC3)C2=O)cc1 (stereo not given)	AmpC inh detg inconclusive
O=C(CCl)N(c1ccc(Cl)cc1)c1c[nH]c2ccccc12	Sm TGR block 0.708µM
COc1ccc(C)cc1Nc1cc(C)nc(C)n1	none (no result: AmpC inh no detg)
N#Cc1c(N)sc2c1CCCCCC2	AmpC inh detg inconclusive
COc1ccc(Oc2ccc(NC(=O)c3ccccc3C)cc2)cc1	AmpC inh detg inconclusive (no result: Sm TGR block)
COc1ccc(CN2c3c(Br)cccc3C(=O)CS2(=O)=O)cc1	AmpC inh no detg 12.6µM (no result: AmpC inh detg, Sm TGR block)
O=C(OCC(=O)N1CCc2ccccc21)c1ccncc1	none
CCOc1ccc(N2C(=O)/C(=C/c3ccc(C)o3)C(=O)NC2=S)cc1	Sm TGR block 1.41µM
Cc1ccn2c(=O)cc(COc3ccc(NC(=O)COc4ccccc4)cc3)nc2c1	none (no result: AmpC inh no detg)
CCC(CC)C(=O)Nc1cc(-c2nc3cccnc3s2)ccc1C	none (no result: AmpC inh no detg)
COc1ccc(CNC(=O)CCC(=O)Nc2ccc(Cl)cc2)cc1	none
Cc1ccc(Cc2c(C)nc3nc(SCC(=O)NCc4ccco4)nn3c2C)cc1	Sm TGR block 40µM
Cc1ccc(-n2nc(-c3cccnc3)cc2C(=O)N2CCOCC2)c(C)c1	none
COc1ccc(OC)c(S(=O)(=O)N2CCCC(C(=O)N3CCCC3)C2)c1 (stereo not given)	none
Cc1ccc(C)c(NS(=O)(=O)c2cc(C(=O)NCCC3=CCCCC3)ccc2C)c1	none
O=C(Cn1ncc2c1-c1ccccc1OC2)N(Cc1ccco1)C1CCCCC1	AmpC inh detg inconclusive, Sm TGR block inconclusive
Cc1cc(C)c(NS(=O)(=O)c2ccc(NC(=O)CCC(=O)O)cc2)c(C)c1	none
Cn1c(=O)c(C(=O)CN2CCCCCC2)c(N)n(Cc2ccccc2)c1=O	Sm TGR block 35µM
Oc1ccc(/C=N/Nc2cc(N3CCOCC3)nc(N3CCOCC3)n2)cc1O	Sm TGR block 50µM
Cc1cc(C)c2cc(CN(Cc3ccc4c(c3)OCO4)Cc3nnnn3Cc3ccco3)c(=O)[nH]c2c1	AmpC inh no detg inconclusive, Sm TGR block 40µM
COc1ccc(OCC(=O)N/N=C(\C)CC(=O)Nc2cccc([N+](=O)[O-])c2)cc1	none
CCN(CC)C(=O)CCCc1c[nH]c2ccccc12	none (no result: Sm TGR block)
CC(C)Cc1nc(S(=O)(=O)c2ccc(Cl)cc2)c(N2CCOCC2)o1	Sm TGR block 2.24µM
Cn1c(N)c(C#N)c2c(c1=S)CSC(C)(C)C2	Sm TGR block 12.6µM
CC1=CN2C(=N)/C(=C/c3ccc(Sc4ccc(Cl)cc4)o3)C(=O)N=C2S1	none
Cc1nc2c(=O)n(C)c(=O)n(C)c2nc1Cl	AmpC inh detg inconclusive, Sm TGR block 6.31µM
CS(=O)(=O)c1oc(-c2ccc(F)cc2)nc1S(=O)(=O)c1ccc(Cl)cc1	Sm TGR block 0.71µM (no result: AmpC inh no detg)
CC1(C)Cc2c(C#N)c(N)sc(=S)c2CS1	Sm TGR block 31.6µM
C=CCN1C(=O)/C(=C/c2ccc3c(c2)CCCN3CCC)C(=O)NC1=S	Sm TGR block 8.9µM
Cc1cccc(N(C)C(=O)CCS(=O)(=O)c2cccc3nonc23)c1	Sm TGR block inconclusive
Oc1[nH]c2ccccc2c1C1=NCCCCC1	none
N#CCCn1cc(/C=N/O)c(-c2ccccc2)n1	none
COc1ccc(-c2cc3nc(C)c(CCC(=O)NCc4ccccc4Cl)c(C)n3n2)c(OC)c1	none (no result: AmpC inh no detg)
O=C(c1cccc(C(=O)N2CCN(c3ncccn3)CC2)c1)N1CCN(c2ncccn2)CC1	none
CC(C)CNC(=O)CC(c1ccccc1)c1ccccc1	none (no result: Sm TGR block)
